Assay results: PubChem BioAssay (EPA / NIEHS)
Inconclusive results are not listed. Some structures have more than one record in an assay (separate samples or runs), and their calls can disagree. Calls of active or inactive are those of the source. The calls were made as follows, unless noted: active = hit-call score of the fitted dose curve at least 0.9, where 1 is the maximum; inactive = score below 0.9.

Legend:
[1] = target: Oxysterols receptor LXR-alpha (Homo sapiens) (UniProt Q13133); test: ATG_LXRa_TRANS: Attagene TRANS-FACTORIAL HepG2 Assay for human Liver X Receptor alpha (LXRa) (AID 2282980; active = hit-call score of the fitted dose curve at least 0.9, where 1 is the maximum); settings: HepG2 Attagene TRANS reporter, LXRa transactivation
Oxysterols receptor LXR-alpha (Homo sapiens), sequence (Q13133 whole entry, looked up, the tested form may be a part): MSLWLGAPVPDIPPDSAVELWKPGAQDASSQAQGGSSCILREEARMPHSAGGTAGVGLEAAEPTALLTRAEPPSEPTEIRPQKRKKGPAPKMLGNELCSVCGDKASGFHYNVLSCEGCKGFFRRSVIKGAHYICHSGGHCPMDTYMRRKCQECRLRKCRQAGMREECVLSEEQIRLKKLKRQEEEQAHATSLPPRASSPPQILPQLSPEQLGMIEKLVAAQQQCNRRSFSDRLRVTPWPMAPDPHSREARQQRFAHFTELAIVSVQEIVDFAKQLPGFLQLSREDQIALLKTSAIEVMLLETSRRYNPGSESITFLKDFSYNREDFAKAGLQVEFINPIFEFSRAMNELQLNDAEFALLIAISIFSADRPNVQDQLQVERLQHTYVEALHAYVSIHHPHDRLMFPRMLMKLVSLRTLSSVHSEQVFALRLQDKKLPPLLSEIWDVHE
Procedure, shortened: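 In this multiplexed TRANS system, compounds act on HepG2 cells carrying GAL4-UAS reporter units and a receptor-GAL4 fusion for 24 h. Induced reporter RNA is amplified, fluorescently labelled and sized by capillary electrophoresis, with DMSO as baseline.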

[2] = target: Oxysterols receptor LXR-beta (Homo sapiens) (UniProt P55055); test: ATG_LXRb_TRANS: Attagene TRANS-FACTORIAL HepG2 Assay for human Liver X Receptor beta (LXRb) (AID 2282981; active = hit-call score of the fitted dose curve at least 0.9, where 1 is the maximum); settings: HepG2 Attagene TRANS GAL4-LXRb reporter, mRNA
Oxysterols receptor LXR-beta (Homo sapiens), sequence (P55055 whole entry, looked up, the tested form may be a part): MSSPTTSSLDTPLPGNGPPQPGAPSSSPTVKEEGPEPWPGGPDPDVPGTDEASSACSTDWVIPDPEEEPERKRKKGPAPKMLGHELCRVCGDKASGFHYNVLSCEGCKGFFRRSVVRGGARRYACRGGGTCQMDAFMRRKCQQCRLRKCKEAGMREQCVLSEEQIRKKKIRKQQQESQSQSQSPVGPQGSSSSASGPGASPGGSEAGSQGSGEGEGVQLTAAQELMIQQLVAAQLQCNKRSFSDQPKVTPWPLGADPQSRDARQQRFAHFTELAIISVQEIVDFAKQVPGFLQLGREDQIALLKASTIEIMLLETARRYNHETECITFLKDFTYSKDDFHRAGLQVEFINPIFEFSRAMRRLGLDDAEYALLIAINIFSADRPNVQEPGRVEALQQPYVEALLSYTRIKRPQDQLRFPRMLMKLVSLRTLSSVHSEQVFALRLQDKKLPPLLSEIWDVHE
Procedure, shortened: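 HepG2 cells transiently transfected with multiple reporter transcription units carrying chimeric NR-Gal4 proteins acting on GAL4-UAS reporters; compound exposure 24 h. Reporter mRNA quantified by RT-PCR, 6-FAM labelling, HpaI digestion and capillary electrophoresis; gain of signal versus DMSO.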

[3] = target: Transcriptional activator Myb (Homo sapiens) (UniProt P10242); test: ATG_Myb_CIS: Attagene CIS-FACTORIAL HepG2 Assay for human Myeloblastosis (Myb) Proto-Oncogene Transcription Factor (AID 2282986); settings: HepG2 Attagene CIS-FACTORIAL Myb reporter transcription; actives raise or lower the signal
Transcriptional activator Myb (Homo sapiens), sequence (P10242 whole entry, looked up): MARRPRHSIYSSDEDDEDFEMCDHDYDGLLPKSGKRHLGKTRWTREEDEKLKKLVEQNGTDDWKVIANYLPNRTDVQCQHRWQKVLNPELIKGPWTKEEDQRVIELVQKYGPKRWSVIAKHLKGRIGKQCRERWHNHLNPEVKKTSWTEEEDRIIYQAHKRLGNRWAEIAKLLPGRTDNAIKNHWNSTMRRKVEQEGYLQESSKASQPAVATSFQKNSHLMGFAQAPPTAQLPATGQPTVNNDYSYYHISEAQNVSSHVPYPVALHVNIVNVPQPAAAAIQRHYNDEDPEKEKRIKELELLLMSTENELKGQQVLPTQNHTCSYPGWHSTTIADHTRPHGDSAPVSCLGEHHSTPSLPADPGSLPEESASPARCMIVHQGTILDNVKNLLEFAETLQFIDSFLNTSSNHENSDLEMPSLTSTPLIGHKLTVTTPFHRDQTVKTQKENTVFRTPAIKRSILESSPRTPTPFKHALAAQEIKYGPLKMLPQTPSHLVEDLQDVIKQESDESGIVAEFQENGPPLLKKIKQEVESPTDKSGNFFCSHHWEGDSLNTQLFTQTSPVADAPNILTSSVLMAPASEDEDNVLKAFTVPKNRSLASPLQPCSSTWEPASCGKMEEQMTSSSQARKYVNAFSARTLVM
Procedure, shortened: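 Reporter transcript levels, quantified by fluorescent RT-PCR and capillary electrophoresis, serve as the read-out. Transfected HepG2 cells carrying cis-promoter reporter units are dosed for 24 hours, and curves are fitted bidirectionally against DMSO controls.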

[4] = target: Nuclear respiratory factor 1 (Homo sapiens) (UniProt Q16656); test: ATG_NRF1_CIS: Attagene CIS-FACTORIAL HepG2 Assay for human Nuclear Respiratory Factor 1 (NRF1) Orphan Gene (AID 2282987); settings: HepG2 NRF1 cis-element reporter, Attagene multiplex; actives raise or lower the signal
Nuclear respiratory factor 1 (Homo sapiens), sequence (Q16656 whole entry, looked up): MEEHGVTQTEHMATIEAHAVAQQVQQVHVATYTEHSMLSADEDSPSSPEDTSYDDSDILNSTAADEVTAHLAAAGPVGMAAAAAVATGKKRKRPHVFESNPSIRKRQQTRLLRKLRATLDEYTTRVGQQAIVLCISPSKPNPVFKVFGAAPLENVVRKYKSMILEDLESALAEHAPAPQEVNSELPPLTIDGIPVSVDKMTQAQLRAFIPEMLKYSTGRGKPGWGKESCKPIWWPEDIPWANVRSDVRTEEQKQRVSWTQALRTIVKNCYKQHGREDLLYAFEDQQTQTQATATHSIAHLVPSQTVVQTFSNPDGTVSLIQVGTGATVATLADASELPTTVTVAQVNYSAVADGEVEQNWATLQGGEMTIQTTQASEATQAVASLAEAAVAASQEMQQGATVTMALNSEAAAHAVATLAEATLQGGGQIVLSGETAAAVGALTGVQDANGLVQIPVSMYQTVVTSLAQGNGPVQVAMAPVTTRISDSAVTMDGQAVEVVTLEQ
Procedure, shortened: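 Multiplexed cis-reporter assay, HepG2 cells, 24 h treatment. Total RNA → oligo(dT) RT → PCR with reporter-specific primers → 6-FAM primer extension → HpaI cut → CE. Bidirectional fit vs DMSO.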

[5] = ATG_NFI_CIS: Attagene CIS-FACTORIAL HepG2 Assay for human Nuclear Factor I (NFI) (AID 2282989); settings: HepG2 cis-regulatory reporter, NFI response element transcription; actives raise or lower the signal
Procedure, shortened: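 Endogenous TF activity in HepG2 cells transiently transfected with cis-element-driven multiplexed reporter units, read 24 h after dosing. Reporter mRNA quantified by RT-PCR, 6-FAM labelling, HpaI digestion and capillary electrophoresis; bidirectional fit versus DMSO.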

[6] = target: Myc proto-oncogene protein (Homo sapiens) (UniProt P01106); test: ATG_Myc_CIS: Attagene CIS-FACTORIAL HepG2 Assay for human Myelocytomatosis (Myc) Proto-Oncogene Transcription Factor (AID 2282990); settings: HepG2, Attagene cis-reporter transcription factor activity; actives raise or lower the signal
Myc proto-oncogene protein (Homo sapiens), sequence (P01106 whole entry, looked up): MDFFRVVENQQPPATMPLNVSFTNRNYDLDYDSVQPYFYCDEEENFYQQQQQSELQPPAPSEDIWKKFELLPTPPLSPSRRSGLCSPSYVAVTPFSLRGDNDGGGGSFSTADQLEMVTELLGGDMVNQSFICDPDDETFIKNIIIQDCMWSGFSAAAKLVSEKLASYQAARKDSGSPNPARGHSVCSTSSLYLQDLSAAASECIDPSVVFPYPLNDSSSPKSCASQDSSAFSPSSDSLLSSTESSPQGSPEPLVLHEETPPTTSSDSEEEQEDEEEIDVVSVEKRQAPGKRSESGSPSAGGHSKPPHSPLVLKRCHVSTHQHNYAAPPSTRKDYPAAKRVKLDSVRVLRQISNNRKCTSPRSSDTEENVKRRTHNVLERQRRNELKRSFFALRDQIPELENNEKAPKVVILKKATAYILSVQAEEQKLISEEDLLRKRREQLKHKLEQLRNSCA
Procedure, shortened: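 DMSO-normalised, bidirectionally fitted reporter mRNA signal. HepG2 cells transfected with cis reporter constructs, treated 24 h; transcripts detected by RT-PCR, 6-FAM primer extension and CE.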

[7] = ATG_NRF2_ARE_CIS: Attagene CIS-FACTORIAL HepG2 Assay for human Nuclear Factor Erythroid 2 Related Factor 2 (NFR2) response to Antioxidant Response Elements (ARE) (AID 2282992); settings: HepG2 Attagene ARE/NRF2 reporter, transcription factor activity; actives raise or lower the signal;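 as to AC50: reporter mRNA level measured by RT-PCR and capillary electrophoresis fluorescence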
Procedure, shortened: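 Cis-factorial assay: transfected HepG2 reporter library, 24 h dosing, mRNA readout via RT-PCR/CE; DMSO-referenced bidirectional analysis.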

[8] = BSK_3C_TissueFactor: BioMAP Diversity Plus: 3C Assay for Tissue Factor Biomarker Activity (AID 2282997); settings: BioMAP 3C HUVEC, tissue factor biomarker readout; actives raise or lower the signal
Procedure, shortened: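 Endothelial monolayers (human umbilical vein, primary) are dosed, incubated 24 h, and assayed for Tissue Factor by ELISA; DMSO serves as negative control for bidirectional fitting.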

[9] = BSK_3C_uPAR: BioMAP Diversity Plus: 3C Assay for Urokinase-type plasminogen activator receptor (uPAR) Biomarker Activity (AID 2282998); settings: BioMAP 3C HUVEC, uPAR biomarker ELISA; actives raise or lower the signal
Procedure, shortened: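 Primary human umbilical vein endothelial cells, 3C system; surface uPAR measured by ELISA 24 h after dosing. Cytotoxicity via SRB total protein in parallel cultures; bidirectional fit against DMSO.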

[10] = BSK_3C_VCAM1: BioMAP Diversity Plus: 3C Assay for Vascular cell adhesion molecule 1 (VCAM1) Biomarker Activity (AID 2282999); settings: BioMAP 3C HUVEC, VCAM1 ELISA, cytokine-stimulated; actives raise or lower the signal
Procedure, shortened: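 Human umbilical vein endothelial cells were dosed with compound for 24 h, after which cell-surface VCAM-1 was quantified by ELISA. Bidirectional curve fitting used DMSO as negative control and activity baseline.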

[11] = BSK_4H_Eotaxin3: BioMAP Diversity Plus: 4H Assay for Eotaxin 3 Biomarker Activity (AID 2283000); settings: primary human endothelial cells (HUVEC); actives raise or lower the signal
Procedure, shortened: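 ELISA quantitation of CCL26 (Eotaxin-3) protein from chemically dosed human vascular endothelial cells at 24 h; increases and decreases both scored relative to DMSO-treated baseline.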

[12] = target: Hepatocyte nuclear factor 4-alpha (Homo sapiens) (UniProt P41235); test: ATG_HNF4a_TRANS: Attagene TRANS-FACTORIAL HepG2 Assay for human Hepatocyte Nuclear Factor 4 alpha (HNF4a) (AID 2282982; active = hit-call score of the fitted dose curve at least 0.9, where 1 is the maximum); settings: HepG2 HNF4a transactivation reporter, mRNA readout
Hepatocyte nuclear factor 4-alpha (Homo sapiens), sequence (P41235 whole entry, looked up, the tested form may be a part): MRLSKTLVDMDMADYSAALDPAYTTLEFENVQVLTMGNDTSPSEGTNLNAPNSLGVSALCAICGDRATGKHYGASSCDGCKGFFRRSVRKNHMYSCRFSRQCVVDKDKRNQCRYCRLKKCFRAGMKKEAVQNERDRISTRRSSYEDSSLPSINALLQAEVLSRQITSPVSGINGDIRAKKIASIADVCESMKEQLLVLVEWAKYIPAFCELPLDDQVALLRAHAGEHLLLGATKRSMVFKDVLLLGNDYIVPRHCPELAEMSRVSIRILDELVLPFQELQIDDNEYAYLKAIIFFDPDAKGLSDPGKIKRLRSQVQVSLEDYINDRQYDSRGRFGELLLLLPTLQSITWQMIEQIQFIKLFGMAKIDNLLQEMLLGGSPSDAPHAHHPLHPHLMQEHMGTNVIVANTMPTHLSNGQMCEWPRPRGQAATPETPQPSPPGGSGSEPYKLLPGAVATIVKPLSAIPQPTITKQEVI
Procedure, shortened: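 HepG2 cells transiently transfected with multiplexed GAL4-UAS reporter units responsive to chimeric NR-GAL4 proteins; compound exposure 24 h. Reporter mRNA quantified by RT-PCR, 6-FAM labelling, HpaI digestion and capillary electrophoresis; gain of signal versus DMSO baseline.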

[13] = ATG_M_06_TRANS: Attagene TRANS-FACTORIAL HepG2 Assay for M06 Transcription Factor (Internal Marker) (AID 2282983; active = hit-call score of the fitted dose curve at least 0.9, where 1 is the maximum); settings: HepG2 Attagene TRANS M06 internal marker reporter
Procedure, shortened: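 Internal-marker background readout from a multiplexed TRANS reporter system in HepG2; 24 h dosing; mRNA induction quantified by RT-PCR plus capillary electrophoresis fluorescence; DMSO as negative control and baseline.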

[14] = ATG_M_32_TRANS: Attagene TRANS-FACTORIAL HepG2 Assay for M32 Transcription Factor (Internal Marker) (AID 2282984; active = hit-call score of the fitted dose curve at least 0.9, where 1 is the maximum); settings: HepG2 Attagene TRANS M32 internal marker reporter
Procedure, shortened: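 HepG2 cells transiently transfected with multiple GAL4-UAS reporter transcription units, dosed for 24 hours; reporter mRNA quantified by RT-PCR, 6-FAM primer extension, HpaI digestion and capillary electrophoresis. Gain-of-signal fitted versus DMSO baseline; internal background-control marker.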

[15] = target: Nuclear receptor subfamily 4 group A member 2 (Homo sapiens) (UniProt P43354); test: ATG_NURR1_TRANS: Attagene TRANS-FACTORIAL HepG2 Assay for human Nuclear Receptor Related Protein 1 (NURR1) (AID 2282985; active = hit-call score of the fitted dose curve at least 0.9, where 1 is the maximum); settings: HepG2 Attagene TRANS reporter, mRNA readout
Nuclear receptor subfamily 4 group A member 2 (Homo sapiens), sequence (P43354 whole entry, looked up, the tested form may be a part): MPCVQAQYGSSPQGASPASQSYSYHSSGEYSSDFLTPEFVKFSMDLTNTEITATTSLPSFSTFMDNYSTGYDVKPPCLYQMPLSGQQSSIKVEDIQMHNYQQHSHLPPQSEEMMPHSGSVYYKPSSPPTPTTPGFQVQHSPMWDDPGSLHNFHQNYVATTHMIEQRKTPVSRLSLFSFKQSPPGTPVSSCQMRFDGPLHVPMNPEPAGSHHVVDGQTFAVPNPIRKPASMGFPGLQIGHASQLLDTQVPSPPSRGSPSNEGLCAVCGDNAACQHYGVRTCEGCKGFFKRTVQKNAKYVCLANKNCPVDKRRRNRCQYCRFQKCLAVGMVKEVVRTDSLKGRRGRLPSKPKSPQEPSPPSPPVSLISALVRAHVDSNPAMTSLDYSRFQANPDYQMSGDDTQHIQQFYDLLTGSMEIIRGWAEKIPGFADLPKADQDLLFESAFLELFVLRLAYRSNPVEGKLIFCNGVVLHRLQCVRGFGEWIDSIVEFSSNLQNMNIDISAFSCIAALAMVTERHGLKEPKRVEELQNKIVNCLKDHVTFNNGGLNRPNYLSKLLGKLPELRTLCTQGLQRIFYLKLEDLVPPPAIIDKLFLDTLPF
Procedure, shortened: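 HepG2 cells transiently transfected with GAL4-UAS reporter units and chimeric NR-Gal4 constructs; chemical exposure 24 h. Reporter mRNA quantified by RT-PCR, fluorescent labelling and capillary electrophoresis; gain of signal fitted relative to DMSO baseline.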

[16] = target: Cellular tumor antigen p53 (Homo sapiens) (UniProt P04637); test: ATG_p53_CIS: Attagene CIS-FACTORIAL HepG2 Assay for human p53 Transcription Factor (AID 2282994); settings: HepG2 p53 cis-element reporter, Attagene mRNA; actives raise or lower the signal
Cellular tumor antigen p53 (Homo sapiens), sequence (P04637 whole entry, looked up): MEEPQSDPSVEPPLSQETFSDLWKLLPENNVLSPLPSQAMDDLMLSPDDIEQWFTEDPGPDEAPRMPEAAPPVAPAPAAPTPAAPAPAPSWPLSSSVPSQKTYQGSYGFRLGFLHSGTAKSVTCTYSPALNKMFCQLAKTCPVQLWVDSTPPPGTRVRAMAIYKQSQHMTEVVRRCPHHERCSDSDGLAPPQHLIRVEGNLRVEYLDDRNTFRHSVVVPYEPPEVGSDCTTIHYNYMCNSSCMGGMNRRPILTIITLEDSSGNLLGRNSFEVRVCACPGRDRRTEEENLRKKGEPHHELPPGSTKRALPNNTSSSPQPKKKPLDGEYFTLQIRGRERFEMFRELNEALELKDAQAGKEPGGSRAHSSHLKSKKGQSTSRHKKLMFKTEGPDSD
Procedure, shortened: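 Using HepG2 hepatoma cells carrying cis-acting multiplexed reporters, mRNA induction is detected after a 24 h exposure. Gain- and loss-of-signal responses are fitted relative to DMSO-treated cells.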

[17] = ATG_NF_kB_CIS: Attagene CIS-FACTORIAL HepG2 Assay for human Nuclear Factor Kappa B (NF-kB) (AID 2282991); settings: HepG2 Attagene cis-factorial NF-kB reporter mRNA; actives raise or lower the signal
Procedure, shortened: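 Transient MRTU transfection of human HepG2 liver cells → 24 h chemical exposure → total RNA, oligo(dT) RT → PCR, 6-FAM primer extension, HpaI digest 2 h 37 C → CE fragment analysis. Bidirectional fitting, DMSO negative control.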

[18] = ATG_Oct_MLP_CIS: Attagene CIS-FACTORIAL HepG2 Assay for human Octamer-Binding Transcription Factor (Oct) (AID 2282993); settings: HepG2 Attagene cis-factorial Oct reporter, mRNA; actives raise or lower the signal
Procedure, shortened: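 HepG2 cells transiently transfected with cis-element-driven reporter transcription units (endogenous TF activity); 24 h compound exposure. Reporter mRNA quantified by RT-PCR, 6-FAM labelling, HpaI digestion and capillary electrophoresis; bidirectional fit versus DMSO baseline.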

Measured: AC50

CCOP(=S)(OCC)Oc1ccc(S(C)=O)cc1 (stereo not given)
not listed: [12] | [13] | [14] | [15] | [16] | [17] | [18]
inactive: all other assays above

COc1ccc(C=O)cc1OC
not listed: [1] | [8] | [9] | [10] | [11] | [17] | [18]
inactive: all other assays above

CC(C)CCCCCCOC(=O)c1ccccc1C(=O)OCCCCCCC(C)C
not listed: [2] | [13] | [14] | [15]
inactive: all other assays above

OCc1ccco1
active: [7] 49.6 µM
not listed: [2] | [14] | [15]
inactive: all other assays above

c1ccc(N=NNc2ccccc2)cc1
inactive: [1] | [12] | [13] | [3] | [4] | [16]
active: [15] 39.7 µM | [5] 180 µM | [6] 168 µM | [7] 30.9 µM | [18] 117 µM

C=CCc1ccc(OC)cc1
not listed: [2] | [8] | [9] | [10] | [11] | [12] | [16]
inactive: all other assays above

CC(C#N)CCC#N (stereo not given)
not listed: [1] | [8] | [9] | [10] | [11] | [14] | [16]
inactive: all other assays above

C=CC#N
active: [7] 119 µM
not listed: [2] | [8] | [9] | [10] | [11] | [12] | [13]
inactive: all other assays above

COc1ccc(C=O)cc1
inactive: [1] | [12] | [13] | [3] | [4] | [5] | [6] | [17] | [7] | [16]

ClCC(Cl)CCl
not listed: [2] | [12] | [17]
inactive: all other assays above

ClCc1ccccn1
inactive: [2] | [12] | [13] | [14] | [3] | [4] | [5] | [6] | [16]
active: [7] 44.3 µM | [18] 59.6 µM

Nc1ccc(-c2ccc(N)c(Cl)c2)cc1Cl
active: [7] 2.66 µM | [9] 6.24 µM | [11] 1.93 µM
not listed: [1] | [4] | [16] | [17] | [18]
inactive: all other assays above

O=S(=O)(c1ccc(Cl)cc1)c1ccc(Cl)cc1
active: [7] 10 µM
not listed: [12] | [14] | [15] | [17]
inactive: all other assays above

CCOC(=O)CP(=O)(OCC)OCC
inactive: [1] | [12] | [14] | [15] | [3] | [4] | [5] | [6] | [17] | [7]

CC(=[OH+])/C=C(/C)[O-].CC(=[OH+])/C=C(/C)[O-].CC(=[OH+])/C=C(/C)[O-].[Al]
not listed: [1] | [8] | [9] | [10] | [11] | [14]
inactive: all other assays above

N#CCc1ccc(Cl)cc1
inactive: [1] | [13] | [3] | [5] | [6] | [17] | [7] | [16]

CC(=O)c1cc(C(C)(C)C)cc2c1CCC2(C)C
active: [15] 27.3 µM | [5] 74.2 µM | [6] 146 µM | [17] 156 µM | [7] 61.7 µM
inactive: [1] | [2] | [14] | [3] | [4]

CC1CN1P(=O)(N1CC1C)N1CC1C (stereo not given)
inactive: [1] | [12] | [13] | [3] | [4] | [5] | [6] | [17] | [7] | [18]

CCCCCCCCc1ccc(O)cc1
inactive: [2] | [12] | [13] | [14] | [15] | [3] | [4] | [5] | [6] | [17] | [7] | [18]
active: [7] 11.2 µM | [8] 32.2 µM | [9] 37.2 µM | [10] 31.9 µM | [11] 33.5 µM

O=C1C(Cl)=C(Cl)C(=O)c2ccccc21
active: [7] 2.2 µM
not listed: [2] | [4] | [8] | [9] | [10] | [11] | [12]
inactive: all other assays above

CC1(C)Cc2cccc(O)c2O1
not listed: [2] | [14] | [16] | [17]
inactive: all other assays above
